Bioassay records deposited in PubChem BioAssay by National Center for Advancing Translational Sciences (NCATS).
Most compounds without a hit are left out; they make up all but 3.9% or so of the library.
HT1080-NT tox – qHTS for induction of synthetic lethality in tumor cells producing 2HG: qHTS for the HT-1080-NT fibrosarcoma cell line. Potency, µM (series often up to 46.1 µM), hits mostly cytotoxic. hit rate 1.6% among 360,000. HT-1080-NT fibrosarcoma viability, CellTiter-Glo ATP luminescence, 48 h. AID 686970, 2013;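 note: NT is the 2HG producing partner of a matched IDH1 knockdown line; nearly all actives have a fitted effect of over 55% in size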
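Compounds were tested in concentration-response format on HT-1080-NT cells for 48 hours at 37 degrees C. Cell viability came from CellTiter-Glo luminescence; curves were classified by r2, response magnitude and activity.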
HT1080 IDH1KD tx – qHTS for induction of synthetic lethality in tumor cells producing 2HG: qHTS for the HT-1080-IDH1KD cell line | HT-1080 IDH1 knockdown viability, ATP luminescence, 48 h | Potency, µM (doses to about 46.1 µM), actives largely listed as cytotoxic | hit rate 2% among 360,000
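Viability of IDH1-knockdown HT-1080 fibrosarcoma cells was assessed by CellTiter-Glo after 48 h at 37 °C with titrated compound; concentration-effect curves were classified by fit quality and response size.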
TGFb inhibitor – qHTS for Inhibitors of TGF-b; hit rate 1.2% among 410,000; Potency, µM (series often up to 46.1 µM), usual class: inhibitors; HepG2 CAGA-GFP TGF-b/SMAD3 reporter, GFP fluorescence, 18 h; TGF-beta stimulated, 500 pg/mL final; AID 588855, 2011; note: nearly all actives have a fitted effect of over 65% in size
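HEPG2 CAGA-GFP cells (1000/well, DMEM with 1% FBS) were pre-incubated 2 h at 37 degrees C, given compound by pin tool, then stimulated with TGF-beta at 500 pg/mL final for 18 h before per-cell GFP fluorescence imaging.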
S2 tox – Viability Counterscreen for Primary qHTS for Inhibitors of ATXN expression | hit rate 0.49% among 400,000 | AID 651635, 2014 | S2 cells (HEK-293 line with an ATXN2-luciferase reporter) viability, CellTiter-Fluor protease fluorescence, 24 h | Potency, µM (top dose mostly 56.7 µM), actives largely listed as cytotoxic; note: nearly all actives have a fitted effect of over 40% in size
HepG2 tox – qHTS for Inhibitors of TGF-b: Cytotox Counterscreen; hit rate 0.76% among 410,000; AID 588856, 2011; HepG2 CAGA-GFP viability, ATP luminescence, 18 h; Potency, µM (highest dose often 46.1 µM), hits mostly cytotoxic
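CellTiter-Glo luminescence gave cytotoxicity after 18 hours at 37 degrees C. The cells were HepG2 CAGA-GFP in 1% FBS DMEM, stimulated with 500 pg/mL TGF-beta after compound addition. %Activity was normalised to no-cell wells (complete cell-killing) and DMSO (no toxicity), and curves were fitted and classified.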
ATXN2 expr inh – Primary qHTS for Inhibitors of ATXN expression; Potency, µM (top dose mostly 57 µM), most hits filed as inhibitors; hit rate 0.72% among 360,000; HEK-293 ATXN2-luciferase reporter, luminescence, 24 h; note: nearly all actives have a fitted effect of over 55% in size
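qHTS (up to 57 uM final) was run with 24 h compound exposure of reporter cells at 37 °C. Each well was multiplexed: SteadyGlo luminescence measured ATXN2-luciferase expression after a fluorogenic Gly-Phe-AFC viability readout (25 uM final).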
Numbers stand for hits; . = inactive; ? = inconclusive; / = no result shown; ! = not confirmed by another sample; [ ] = dose if it differs, or a comment. Calls come from the whole dose curve; as a rule, active = well fitted curve in the direction sought with a large enough effect; inconclusive = small, poorly fitted or top-dose-only effect, or another doubt; inactive = no such curve, though single readings can be large; an effect the other way counts as inactive or inconclusive.

SMILES	HT1080-NT tox	HT1080 IDH1KD tx	TGFb inhibitor	S2 tox	HepG2 tox	ATXN2 expr inh
O=C(NCCCOc1cccc(CN2CCCCC2)c1)c1ccc(Cl)c(Cl)c1	21µM	23µM	.	.	.	.
CCC1CCCCN1C(=O)Cn1c(=O)n(CCCCCC(=O)NCc2ccccc2Cl)c(=O)c2sccc21 (stereo not given)	/	/	.	/	.	/
CC(C)[C@H](C(=O)Nc1ccc(C(=O)NO)cc1)c1ccccc1	/	/	/	/	/	.
CC(=O)Nc1ccccc1-c1nc(CNC(=O)c2ccc(C)cc2)c(C)o1	/	/	/	.	/	/
Cc1ccccc1NS(=O)(=O)c1ccc(C(=O)NNC(=O)c2ccccc2O)cc1	.	?	?	?	.	?
COc1cc(C(N)=O)cc(Br)c1OCc1ccccc1	.	.	.	.	.	.
Cc1onc(-c2ccccc2)c1C(=O)Nc1sc2c(c1C#N)CCC(C)C2 (stereo not given)	13µM	.[9.24 µM]	?	.	.	.
COc1ccc(OC)c(-c2cnc(OC(C)(C)C)nc2OC(C)(C)C)c1	?	13µM	?	.	.	/
CC1=C(C(=O)N(C(C)C)C(C)C)CC(CC(=O)NC(c2ccccc2)c2ccccc2)C(=O)N1CCC1=CCCCC1 (stereo not given)	?	?	11µM	/	.	.
O=C(O)c1cccc(CN2C(=O)S/C(=C/c3cccc([N+](=O)[O-])c3)C2=O)c1	?	16µM	.	.	.	.
CC1=CC(=C2C(=O)c3ccccc3C2=O)C=C(C)N1C	.	.	.	.	.	.
CC1CC(C)C[N+](=C2C=C(N3CCCC3)CC(C)(C)C2)C1 (stereo not given)	9.2µM	?	?	?	.	?
CC(=O)N1CCCc2cc(S(=O)(=O)N3CCCC(C(=O)N4CCN(c5cc(C)ccc5C)CC4)C3)ccc21 (stereo not given)	?	?	13µM	25µM!	.	20µM
CC(C)(CC(=O)NCc1ccc(Cl)cc1Cl)CC1=NS(=O)(=O)c2ccccc2N1	/	/	?	.	.	25.1µM
Cc1ccc(C(=O)Nc2cccc(C(=O)O)c2)cc1S(=O)(=O)N1CCCCC1	.	.	.	.	.	13µM
CCOC(=O)c1c(NC(C)=O)sc2c(O)c(CN3CCN(CC)CC3)ccc12	?	.	?	?	11µM	.
CN(C)C(=O)CSc1cccc2cccnc12	?	?	?	?	7.08µM	?
c1ccc(-c2ccc(C3=Nn4c(nnc4-c4cc(-c5ccccc5)n[nH]4)SC3)cc2)cc1	?	18µM	?	.	.	.
O=C(Nc1ccc2nccnc2c1)N1CCCCCC1	/	/	.	/	.	/
CC1(C)N=C(N)N=C(N)N1c1cccc(CN)c1	.	?	.	.	.	.
CC(C)C(C)C=CC(C)C1CCC2C3=CC=C4CC(O)CCC4(C)C3CCC21C (stereo not given)	/	/	/	/	/	.
Cc1cccc(-c2nc3scc(CCNS(=O)(=O)c4ccc(F)cc4C)n3n2)c1	/	/	11µM	/	.	/
O=C(Nc1ccccc1)C1CCN(c2nccs2)CC1	.	.	.	.	.	.
COCCN(C(=O)CCl)C(C(=O)NC1CCCCC1)c1ccccc1C (stereo not given)	?	13µM	?	/	.	?
O=C1C[C@H]2C=CCc3cccc(c32)CN1Cc1ccc(Cl)cc1	/	/	10µM	/	.	/
SMILES	HT1080-NT tox	HT1080 IDH1KD tx	TGFb inhibitor	S2 tox	HepG2 tox	ATXN2 expr inh
CCCn1c2ccccc2c2cnn(CC(=O)NCCCN3CCN(c4ccccc4)CC3)c(=O)c21	18µM	?	?	?	.	?
COc1cc2nc(CN(C)Cc3nc4ccccc4c(=O)[nH]3)[nH]c(=O)c2cc1OC	17.8µM	7.08µM	.	.	.	.
COc1ccc(CNc2oc(-c3ccc(COc4ccccc4C)o3)nc2C#N)cc1	/	/	.	?	14.1µM	.
CCc1nnc(N/N=C/c2c(Cl)cccc2Cl)n1N	.	?	?	.	.	.
Cn1nc(-c2ccc(F)cc2)nc2c(=O)n(C)c(=O)nc1-2	/	/	0.89µM	/	0.89µM	/
Cc1ccc(S(=O)(=O)c2c(C)nn(C(C)(C)C)c2OC(=O)c2cccs2)cc1	23.1µM	25.9µM	?	.	.	?
O=C(Nc1ccc(F)cc1F)c1cccc(C(=O)Nc2ccc(F)cc2F)n1	.	.	.	4.5µM	.	2.5µM
CCOC(=O)c1cnc2ccccc2c1NCCc1ccc(OC)c(OC)c1	.	.	?	?	.	?
N#CSCC(=O)O	/	/	/	.	/	.
COc1ccc(C2c3c(n(C)c4ccccc34)C(=O)N2CC(=O)Nc2cccc(Cl)c2)cc1 (stereo not given)	/	/	.	/	.	/
